Reference: PubChem BioAssay (Tox21)
Inconclusive results are not listed. Unmarked numbers belong to inactive results. Unless noted, calls follow the shape of the full dose curve.

Molecular target: Progesterone receptor (Homo sapiens) (UniProt P06401)
Test: qHTS assay to identify small molecule agonists of the progesterone receptor (PR) signaling pathway (AID 1346784); also: nearly all actives have a fitted effect of over 30% in size
Conditions: PR-UAS-bla HEK293T, beta-lactamase FRET ratio, 16 h; series mostly up to 92.4 µM; activation: at the top concentration
Outline: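 HEK 293T PR-UAS-bla reporter cells, 2% charcoal-stripped FBS; 6 hr settle at 37C/5% CO2, compound (DMSO) 16 hr, LiveBLAzer B/G FRET substrate 2 hr RT, fluorescence intensity read.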
% is scaled to controls: 0 for no effect and ±100 for the full control effect.

Progesterone receptor (Homo sapiens), sequence (P06401 whole entry, looked up): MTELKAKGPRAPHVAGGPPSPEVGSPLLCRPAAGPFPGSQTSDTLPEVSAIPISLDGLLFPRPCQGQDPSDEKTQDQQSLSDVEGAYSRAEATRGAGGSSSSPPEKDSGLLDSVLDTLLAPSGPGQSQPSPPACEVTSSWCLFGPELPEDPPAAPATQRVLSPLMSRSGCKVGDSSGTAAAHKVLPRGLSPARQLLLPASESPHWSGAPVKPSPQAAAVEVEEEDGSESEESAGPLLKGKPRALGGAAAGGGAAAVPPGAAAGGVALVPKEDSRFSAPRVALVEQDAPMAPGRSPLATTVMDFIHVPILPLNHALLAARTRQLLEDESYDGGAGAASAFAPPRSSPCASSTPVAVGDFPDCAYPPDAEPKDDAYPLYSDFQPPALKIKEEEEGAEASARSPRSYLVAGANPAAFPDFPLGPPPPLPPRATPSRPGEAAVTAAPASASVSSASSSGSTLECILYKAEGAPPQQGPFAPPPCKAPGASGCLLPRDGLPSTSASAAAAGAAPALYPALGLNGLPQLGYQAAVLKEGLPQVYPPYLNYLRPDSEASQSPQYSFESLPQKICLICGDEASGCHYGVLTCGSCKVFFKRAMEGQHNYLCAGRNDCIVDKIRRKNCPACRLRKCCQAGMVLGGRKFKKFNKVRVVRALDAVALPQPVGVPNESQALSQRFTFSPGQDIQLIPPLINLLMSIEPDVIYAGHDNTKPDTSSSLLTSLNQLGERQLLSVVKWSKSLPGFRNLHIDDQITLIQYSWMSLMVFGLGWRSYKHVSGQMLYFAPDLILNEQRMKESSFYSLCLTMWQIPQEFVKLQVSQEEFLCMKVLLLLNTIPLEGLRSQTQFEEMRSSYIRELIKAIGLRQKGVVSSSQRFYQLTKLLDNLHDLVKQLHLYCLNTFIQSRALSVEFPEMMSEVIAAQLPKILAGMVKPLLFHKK

Row | Structure (SMILES) | activation
1 | CC1(C)[C@H]2CC[C@](C)(C2)[C@H]1O | 0.249%
2 | COCCc1ccccn1 | 0.35% [at 42.5 µM]
3 | COC(=O)CCCCC(CCSS/C(CCO)=C(\C)N(C=O)Cc1cnc(C)nc1N)SC(C)=O (stereo unspecified) | -1.14% [at 42.5 µM]
4 | CC12CCC(C1)C(C)(C)C2O (stereo unspecified) | -3.62%
5 | COc1cc(/C=C/C(N)=O)cc(OC)c1OC | -0.876% [at 42.5 µM]
6 | CCOc1cccc(N)c1 | -1.28%
7 | CCOC(=O)CC1(C)OCC(C)O1 (stereo unspecified) | 0.797%
8 | Cc1cc(C)c(C(=O)O)c(C)c1 | 0.373%
9 | CCCSSCCC | -0.268%
10 | CC(=O)OC1CCCCC1C(C)(C)C (stereo unspecified) | 0.214%
11 | Fc1ccccc1 | 1.97%
12 | CC1=C(O)C(=O)C(C)O1 (stereo unspecified) | -1.15%
13 | C/C(CC(C)C)=N\O | -0.1%
14 | O=C(Cn1ccnc1[N+](=O)[O-])NCc1ccccc1 | -0.556% [at 42.5 µM]
15 | CC1(C)Oc2ccc(C#N)cc2[C@@H](N2CCCC2=O)[C@@H]1O | 0.237% [at 42.5 µM]
16 | [O]=[Mo](=[O])=[O] | 1.92% [at 19 µM]
17 | CCCCOCC(C)O (stereo unspecified) | -1.06%
18 | CCC(C)C(=O)OCCc1ccccc1 (stereo unspecified) | -0.0868%
19 | COC(C)(OC)OC | 0.273%

Molecular target: Progesterone receptor (Homo sapiens) (UniProt P06401)
Test: qHTS assay to identify small molecule antagonists of the progesterone receptor (PR) signaling pathway (AID 1346795; active = well fitted inhibition curve with a large enough effect in the signal ratio in the repeat runs, not every such curve was filed as active; the % refers to the signal ratio)
Conditions: PR-UAS-bla HEK293T, beta-lactamase FRET ratio, 16 h; series mostly up to 92.4 µM; activity change, negative = inhibition: at the top concentration
Outline: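 Beta-lactamase reporter, HEK293T PR-UAS-bla line; 2% charcoal-stripped FBS; 6 hr pre-incubation, 37C/5% CO2. Compound + R5020 1 nM final, 16 hr. LiveBLAzer B/G FRET substrate, 2 hr RT; fluorescence intensity read.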

Row | Structure (SMILES) | activity change, negative = inhibition
20 | OC1OCCOC1O (stereo unspecified) | 7.34%
21 | CC(C)(CO)C(O)C(=O)NCCCO (stereo unspecified) | 7.59%
22 | CCC(C)C(C)=O (stereo unspecified) | 14%
23 | Cc1ccccc1C(N)=O | 8.2%
24 | CCCc1ccc(O)cc1 | -5.63%
25 | CCc1occc(=O)c1O | 13.6%
26 | CC1(C)CC(OC(=O)CCCCCCCCC(=O)OC2CC(C)(C)NC(C)(C)C2)CC(C)(C)N1 | 5.15% [at 18.9 µM]
27 | CC1CC(=O)CC(C)(C)C1 (stereo unspecified) | 14.3%
28 | CCCCOC(=O)C(C)O (stereo unspecified) | 5.08%
29 | CC1CCc2c(N3CCC(O)CC3)c(F)cc3c(=O)c(C(=O)O)cn1c23 (stereo unspecified) | 16.6% [at 42.5 µM]
30 | COP(=O)(O)OP(=O)(O)OC | 7.04%
31 | CCCC(=O)Nc1ccc(OCC(O)CNC(C)C)c(C(C)=O)c1 (stereo unspecified) | 10.4% [at 42.5 µM]
32 | CN(C)C(C)(C)CO | 7.22%
33 | CC(C)Nc1ccccc1 | 2.01%
34 | C=CC/C=C/C | -4.53%
35 | COc1ccc2c(c1)c1c3n2CCN(C)C3=NCC1 | 9.41% [at 42.5 µM]
36 | CN(C)CCOC(=O)C(c1ccccc1)C1(O)CCCC1 (stereo unspecified) | 2.13% [at 42.5 µM]
37 | COC(=O)c1cc(Cl)cc(Cl)c1 | 14.3%
38 | CC1(C)[C@H]2CC[C@](C)(C2)[C@H]1O | 8.98%

Row | Structure (SMILES) | activity change, negative = inhibition
39 | COCCc1ccccn1 | 10.9% [at 42.5 µM]
40 | COC(=O)CCCCC(CCSS/C(CCO)=C(\C)N(C=O)Cc1cnc(C)nc1N)SC(C)=O (stereo unspecified) | 0.783% [at 42.5 µM]
41 | CC12CCC(C1)C(C)(C)C2O (stereo unspecified) | -3.75%
42 | COc1cc(/C=C/C(N)=O)cc(OC)c1OC | 0.331% [at 42.5 µM]
43 | CCOc1cccc(N)c1 | -9.29%
44 | CCOC(=O)CC1(C)OCC(C)O1 (stereo unspecified) | 9.64%
45 | Cc1cc(C)c(C(=O)O)c(C)c1 | 16.8%
46 | CCCSSCCC | 8.39%
47 | CC(=O)OC1CCCCC1C(C)(C)C (stereo unspecified) | 7.38%
48 | Fc1ccccc1 | 11.1%
49 | CC1=C(O)C(=O)C(C)O1 (stereo unspecified) | 2.61%
50 | C/C(CC(C)C)=N\O | 1.1%
51 | O=C(Cn1ccnc1[N+](=O)[O-])NCc1ccccc1 | -0.488% [at 42.5 µM]
52 | CC1(C)Oc2ccc(C#N)cc2[C@@H](N2CCCC2=O)[C@@H]1O | 8.21% [at 42.5 µM]
53 | [O]=[Mo](=[O])=[O] | 2.07% [at 18.9 µM]
54 | CCCCOCC(C)O (stereo unspecified) | 7.6%
55 | CCC(C)C(=O)OCCc1ccccc1 (stereo unspecified) | 0.323%
56 | COC(C)(OC)OC | 4.91%
